# Experimental data taken from PubChem BioAssay AID1476 (National Center for Advancing Translational Sciences (NCATS), 2009).
# The campaign covered roughly 200,000 compounds. About 4,500 (2.2%) were called active. Another 12% or so got no clear call; they are omitted. The list comes from a sample in which actives are over-represented; it also holds similar structures and randomly drawn compounds. Values without a mark were called inactive. Calls come from the whole dose curve; as a rule, active = well fitted inhibition curve with a large enough effect; inconclusive = small, poorly fitted or top-dose-only effect, or effect the other way; inactive = flat fitted curve, though single readings scatter.
# Target: Cruzipain (Trypanosoma cruzi) (UniProt P25779)
# Test: qHTS Assay for Promiscuous and Specific Inhibitors of Cruzain (without detergent); note: nearly all actives have a fitted effect of over 40% in size
# Conditions: purified cruzain, Z-FR-AMC fluorescence, no detergent
# Protocol: Cruzain is a cysteine protease from the tropical parasite Trypanosoma cruzi. Dual qHTS experiment was performed against the NCGC compound collection in order to 1) identify novel inhibitors of the enzyme and 2) profile the compound collection for promiscuous inhibitors operating via colloidal aggregation (by performing detergent-free and detergent-containing comparison screens). Cruzain was assayed by the use of fluorogenic coumarin-based substrate Z-FR-AMC: proteolytic cleavage releases AMC, whose fluorescence is measured at 360 nm excitation and 450 nm emission. Purified cruzain was supplied by the labs of Prof. James McKerrow and Brian Shoichet, UC San Francisco.
# This assay had 0.00005% Triton X-100 concentration. See also releated assay "qHTS Assay for Promiscuous and Specific Inhibitors of Cruzain (with detergent)" with 0.01% Triton X-100.
# See following references for additional details:
# Assay Provider: Shoichet, Brian; University of California, San Fancisco
# Screening Center PI: Austin, C.P.
# Screening Center: NIH Chemical Genomics Center [NCGC]
# Buffer: 100 mM Sodium Acetate, pH 5.5, 5 mM DTT, Triton X-100 concentration: 0.01%.
# Buffer in columns 3 and 4 as negative control (no enzyme).
# Substrate solution: 2 uM final concentration of Z-FR-AMC (catalog number I-1160, Bachem) dispensed throughout the plate.
# Enzyme: 1.5 nM Cruzain final concentration in columns 1, 2, 5-48. Column 1 is neutral (100% activity). Column 2 contained titration of covalent inhibitor K11777, starting concentration 1 mM, then 1:2 dilution in duplicate).
# Three uL of enzyme or buffer were dispensed to 1536-well Greiner black solid bottom plates. Compounds and controls (23 nL) were transferred via Kalypsys PinTool. The plates were incubated for 15 min at room temperature, and then 1 uL of substrate solution was added to start the reaction. The plates were immediately transferred to and read 4 times every 30 seconds for 2 min on ViewLux High-throughput CCD imager (Perkin-Elmer) using 360 nm excitation and 450 nm emission fluorescence protocol. The fluorescence intensity difference between the third and the first time points (time lapse of 60 seconds) was used to compute reaction progress.
# Potency is the fitted concentration of half-maximal effect.
# Sequence of Cruzipain (Trypanosoma cruzi) (P25779 123-467 limits assumed): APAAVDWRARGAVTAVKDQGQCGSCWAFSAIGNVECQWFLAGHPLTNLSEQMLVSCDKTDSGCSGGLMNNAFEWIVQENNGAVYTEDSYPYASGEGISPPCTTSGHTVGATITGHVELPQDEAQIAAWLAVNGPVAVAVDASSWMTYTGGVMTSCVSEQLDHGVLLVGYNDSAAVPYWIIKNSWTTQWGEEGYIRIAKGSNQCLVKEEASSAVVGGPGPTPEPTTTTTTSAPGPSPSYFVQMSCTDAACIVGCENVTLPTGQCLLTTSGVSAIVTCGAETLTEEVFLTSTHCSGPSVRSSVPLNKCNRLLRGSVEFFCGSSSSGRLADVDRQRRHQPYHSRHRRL
Compound,"max response, negative = inhibition [%]",Potency
Cc1cccc(NC(=O)N2CCN(C)c3ncccc32)c1C,2.65,
CCCNC(=O)CCC(=O)N1Cc2ccccc2Oc2ncccc21,-4.94,
Cc1ccc(N/C=C/C(=O)c2ccccc2)cc1C,-22.6,
COc1ccc(-c2nnc(SC(C)C#N)o2)cc1 (stereo not drawn),2.59,
Cc1ccccc1CS(=O)(=O)CC1Nc2ccc(C(=O)NCc3ccc(Cl)cc3)cc2NC1=O (stereo not drawn),-11.5,
Cc1ccccc1OCc1nnc(SCC(=O)N2c3ccccc3Sc3ccc(Cl)cc32)o1,,12.6 µM (active)
O=C(NCCc1ccccc1)c1ccc2c(c1)N(Cc1ccccc1)C(=O)c1ccccc1S2(=O)=O,,20 µM (active)
CCCc1cc(=O)[nH]c(SCC(=O)OCc2ccccc2)n1,-0.512,
COc1ccc(N2CCN(C3=NS(=O)(=O)C(c4cccc(Br)c4)=C3C)CC2)cc1,-1.42,
Cc1noc(C)c1COC(=O)c1cc2ccccc2cc1O,-7.72,
O=C(CSc1nc2ccccc2nc1Cc1ccccc1)N1CCCCC1,-0.222,
Clc1ccccc1CSc1nncn2c1cc1occc12,-9.48,
CN(CCCC(=O)Nc1nccs1)S(=O)(=O)c1ccc(Cl)cc1,-7.25,
Cc1ccc(C2=N/C(=C\c3ccc(OS(=O)(=O)c4ccc(C)cc4)cc3)C(=O)O2)cc1,,20 µM (active)
COC(=O)Cc1nc2ccccc2[nH]1,-1.4,
O=C(NCc1ccccn1)c1ccc2nc(-c3ccco3)c(-c3ccco3)nc2c1,,25.1 µM (active)
CC(C)C[C@H](NC(=O)[C@@H]1O[C@H]1C(=O)O)C(=O)NCCCCN=C(N)N,,0.0316 µM (active)
Cc1cc(C)cc(NC(=O)Cn2nc(N3CCN(c4ccccc4)CC3)ccc2=O)c1,-3.11,
Brc1ccc2c(c1)NC(c1cccnc1)=NC(c1ccccc1)=N2,2.72,
O=C1CN(C(=O)Nc2ccccc2C(F)(F)F)C(c2ccccc2)c2c(sc3c2CCCC3)N1 (stereo not drawn),-8.71,
CCc1nnc(NC(=O)CSc2nnc(Cc3ccccc3)n2-c2ccc(OC)cc2)s1,-3.04,
Cc1cc(C)n(-c2c(F)c(F)c(COC(=O)c3ccccc3)c(F)c2F)n1,2.62,

Compound,"max response, negative = inhibition [%]",Potency
O=C(NC(=S)Nc1ccc2oc(=O)ccc2c1)c1ccc(-c2cccc(Cl)c2Cl)o1,,5.01 µM (active)
Cc1ccc(N2CCN(C(=O)CCc3c(C)nc4c(c3C)c(=O)n(C)c(=O)n4C)CC2)c(C)c1,6.51,
Cc1ccc(-c2nc(-c3cccnc3)sc2CC(=O)Nc2ccc(C)c(Cl)c2)cc1,,25.1 µM (active)
COc1ccc(C(=O)Nc2nc(-c3ccc(S(=O)(=O)N4CCOCC4)cc3)cs2)cc1,-19.9,
Cc1ccc(C(=O)COC(=O)c2cccc(N3C(=O)c4c(C)nc5ccccc5c4C3=O)c2)cc1C,,7.94 µM (active)
COC(=O)c1sccc1N/N=C(\C)c1ccc(F)c(Cl)c1,,20 µM (active)
C=CCNc1nnc(SCC(=O)N2CCCCC2)c2ccccc12,,20 µM (active)
Cc1ccc(C)c(N2CCN(C(=O)CN3C(=O)COc4ccc(S(=O)(=O)N5CCCCCC5)cc43)CC2)c1,-9.73,
Cc1ccc(S(=O)(=O)N(Cc2nc(-c3ccc(Cl)cc3)no2)C2CCCCC2)cc1,-17.5,
Cc1ccc2onc(CC(=O)N3CCN(c4ccc(Cl)cc4)CC3)c2c1,7.92,
O=C(Cn1ncc2c3ccccc3n(Cc3ccccc3)c2c1=O)NC1CCCCCC1,10.4,
COc1ccc(/C=N/NC(=O)c2ccc(Cl)cc2)cc1COC(C)=O,7.25,
COc1cc(NC(=S)NCCSc2ccc(C)cc2)cc(OC)c1,,0.251 µM (active)
COc1ccc(-n2ccnc(NCCc3ccc(Cl)cc3)c2=O)cc1OC,16.8,
CNC(=S)N/N=C/c1ccc(OCc2ccccc2)c(Br)c1,,25.1 µM (active)
O=C(Nc1nc2ccccc2s1)c1ccc2c(c1)OCO2,-5.87,
COc1ccc(CNC(=O)Cn2nnc(-c3ccccc3F)n2)cc1,-5.04,
COc1ccc(S(=O)(=O)Nc2ccc3c(c2)OCO3)cc1Cl,,15.8 µM (active)
Cc1c(C)n(Cc2ccc(Cl)cc2)c2ccc(C(=O)NCCc3ccc(S(N)(=O)=O)cc3)cc12,-27.4,
O=C(COc1ccccc1)NCCc1nc2ccccc2[nH]1,,1 µM (active)
O=C(CC1C(=O)N(c2ccccc2)C(=O)N1CCc1cccs1)Nc1ccc(F)cc1 (stereo not drawn),2.56,
Cn1cc(/C=C/c2nc3ccccc3c(=O)n2-c2ccccc2)c2ccccc21,10.3,

Compound,"max response, negative = inhibition [%]",Potency
NC(=O)N1CCCC1C(=O)Nc1ccc(Cl)c(Cl)c1 (stereo not drawn),-7.92,
O=C(N/N=C/c1cc([N+](=O)[O-])ccc1O)/C(=C\c1cccs1)NC(=O)c1ccccc1,,20 µM (active)
CCNC(=O)c1cc2n(n1)CCCN(Cc1ccc(C)cc1)C2=O,4.87,
Cc1ccc(OCCSc2nc(-c3cccs3)nc3cc(=O)[nH]n23)cc1Cl,3.5,
Cc1ccc(-c2nn(CCC(=O)Nc3ccc(Cl)c(Cl)c3)c(=O)c3ccccc23)cc1,-2.75,
COc1ccccc1-c1cc(C(=O)N2CCCCC2)no1,-9.93,
Nc1ccc(C(=O)OCC(=O)NC2CCCc3ccccc32)cc1[N+](=O)[O-] (stereo not drawn),-1.06,
O=C(CSc1nc(C2CC2)nc2ccccc12)Nc1ccc2c(c1)OCCO2,2.26,
CCOC(=O)N1CCN(C(=O)c2cc3c(ccc4ccccc43)oc2=O)CC1,-18.3,
O=C(Nc1nc2c(s1)CCCC2)c1ccccc1F,-4.21,
Clc1ccccc1-c1cc(NCCN2CCOCC2)ncn1,-3.09,
CCCCS(=O)(=O)c1oc(-c2cccs2)nc1S(=O)(=O)c1ccccc1,-4.72,
COc1cccc(NC(=O)C(C)Oc2ccccc2)c1 (stereo not drawn),2.56,
Cc1nn2c(=O)cc(COC(=O)CNC(=O)c3ccc(F)cc3)nc2s1,-12.1,
CCCCN1C(=O)c2[nH]nc(-c3ccccc3O)c2C1c1cccc(OCc2ccccc2)c1 (stereo not drawn),-70.8,
CCOC(=O)c1c(NC(=O)c2ccc(S(=O)(=O)N(CC)CC)cc2)sc2c1CCCCC2,8.24,
COc1ccccc1C(=O)N1CC2(C)CC1CC(C)(C)C2 (stereo not drawn),16.4,
COC(=O)c1c(NC(=O)CN2CCN(S(=O)(=O)c3ccccc3[N+](=O)[O-])CC2)sc2c1CCC(C)C2 (stereo not drawn),,10 µM (active)
O=C(CCCN1C(=O)/C(=C/c2ccco2)SC1=S)Nc1ccccc1,-9.58,
COc1ccc(N2C(=O)CS(=O)(=O)C23C(=O)N(Cc2ccc(C)cc2)c2ccccc23)cc1Cl (stereo not drawn),,2.51 µM (active)
Cc1sc(NC(=S)NC(=O)c2cccs2)nc1-c1ccc(CC(C)C)cc1,,10 µM (active)
Cc1ccc(C)c(NC(=O)C(OC(=O)c2ccc(C)s2)c2ccccc2)c1 (stereo not drawn),12.2,

Compound,"max response, negative = inhibition [%]",Potency
Cc1cccc(C(=O)NCCc2nc3ccccc3n2Cc2ccccc2Cl)c1,15.2,
CCc1ccc(NC(=O)CCCc2nnc3n(CCCOC)c(=O)c4sccc4n23)cc1,1.39,
COc1ccc(Nc2nc(-c3ccccc3)cs2)cc1,-15.9,
CCCCSc1ncnc2c1sc1nc(N3CCOCC3)c3c(c12)CCCC3,3.5,
O=S(=O)(NCC(c1ccco1)N1CCOCC1)c1cc(F)ccc1F (stereo not drawn),-1.04,
CCOc1cccc(C(=O)Nc2nnc(S(=O)(=O)N(C)c3ccc(C)cc3)s2)c1,-15.4,
Cc1cc2[nH]ncc2cc1NC(=S)NC(=O)c1ccccc1,0.868,
COc1ccc(-n2c(SCC(=O)Nc3ccc(Cl)c(C)c3)nc3n[nH]c(C)c3c2=N)cc1,-5.01,
Cc1ccc(S(=O)(=O)NCCC(=O)Nc2ccc(C)c(Cl)c2)cc1C,-0.389,
Cc1ccccc1-n1c(=O)c2ccccc2n(Cc2ccc(F)cc2)c1=O,6.2,
COc1cccc2cc(-c3nc(Cl)c4c5c(sc4n3)CC(C)CC5)c(=O)oc12 (stereo not drawn),-8.92,
COc1ccc(C)cc1Nc1nc(-c2c(C)[nH]c3ccccc23)cs1,,25.1 µM (active)
Cc1cccc(C(=O)NCCCN2CCCC2=O)c1,-2.37,
Cc1ccc(NC(=O)CCCn2c(=O)c3cccn3c3ccccc32)cc1Cl,8.76,
N#Cc1nc(/C=C/c2ccc(F)cc2)oc1NC1CCCCC1,-7.33,
O=S(=O)(NCC(c1ccccc1)N1CCc2ccccc21)c1ccccc1 (stereo not drawn),4.54,
Cc1cc(C)cc(NS(=O)(=O)c2cc3c(cc2C)NC(=O)CO3)c1,6.94,
COc1ccc(Cl)cc1NC(=O)C(C)Sc1nc2c(c(=O)[nH]1)CCCC2 (stereo not drawn),-3.86,
COc1ccc(NC(=O)c2ccc3oc(=O)c(S(=O)(=O)c4ccc(F)cc4)cc3c2)c(OC)c1,-3.78,
COc1ccc(C(=O)NNS(=O)(=O)c2ccc(C)cc2)cc1,-9.3,
CCOC(=O)c1oc2ccc(S(=O)(=O)n3nc(-c4ccccc4OC)cc3N)cc2c1C,-16.2,
CCCCN1CC(c2nc3ccccc3n2CCCCOc2ccc(C)cc2C)CC1=O (stereo not drawn),1.93,
